# Test results from the supplement of paper PMC6555819.
# Experiments:
# Experiment in all cases: PBM binding z-score (relative to random genomic background probes); higher = stronger binding; sequences stand for … in GC…GCGATTGACAGCGTAGAATGAAGG
# [1] = tested on: FXR:RXRa (NR concentration 270 nM, RXRa partner concentration 90 nM)
# Summary of the method: (§1)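 Scanned fluorescence from custom Agilent 4×180K protein-binding microarrays was regression-normalized. Binding z-scores use random background probes as reference. Ligand-free nuclear receptor dimers were incubated on the arrays for 1 h and detected with antibodies against each partner (one per run).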
# [2] = tested on: LXRa:RXRa (NR concentration 270 nM, RXRa partner concentration 90 nM)
# Summary of the method: as §1
# [3] = tested on: LXRa homodimer (NR concentration 270 nM)
# Summary of the method: as §1
# [4] = tested on: LXRb:RXRa (NR concentration 270 nM, RXRa partner concentration 90 nM)
# Summary of the method: as §1
# [5] = tested on: LXRb homodimer (NR concentration 270 nM)
# Summary of the method: as §1
# [6] = tested on: PPARa:RXRa (NR concentration 270 nM, RXRa partner concentration 90 nM)
# Summary of the method: as §1
# [7] = tested on: PPARg:RXRa (NR concentration 180 nM, RXRa partner concentration 90 nM)
# Summary of the method: as §1
# [8] = tested on: PPARg:RXRa 270nM:90nM, anti-RXR (NR concentration 270 nM, RXRa partner concentration 90 nM)
# Summary of the method: as §1
# [9] = tested on: PPARg:RXRa 30nM:10nM, anti-RXR (NR concentration 30 nM, RXRa partner concentration 10 nM)
# Summary of the method: as §1
# [10] = tested on: PPARg:RXRa 90nM:30nM, anti-RXR (NR concentration 90 nM, RXRa partner concentration 30 nM)
# Summary of the method: as §1
# [11] = tested on: PPARg:RXRa DBDmut IVT, anti-RXR (DBD mutation: RXRa K156A/R161A, NR concentration 270 nM, RXRa partner concentration 90 nM)
# Summary of the method: as §1
# [12] = tested on: PPARg:RXRa IVT, anti-PPARg (NR concentration 270 nM, RXRa partner concentration 90 nM)
# Summary of the method: as §1
# [13] = tested on: PPARg DBDmut:RXRa IVT, anti-PPARg (DBD mutation: PPARg1 K132A/R137A, NR concentration 270 nM, RXRa partner concentration 90 nM)
# Summary of the method: as §1
# [14] = tested on: PPARg DBDmut IVT, anti-PPARg (DBD mutation: PPARg1 K132A/R137A, NR concentration 270 nM)
# Summary of the method: as §1
# [15] = tested on: PPARg homodimer (NR concentration 180 nM)
# Summary of the method: as §1
# [16] = tested on: PXR:RXRa (NR concentration 270 nM, RXRa partner concentration 90 nM)
# Summary of the method: as §1
# [17] = tested on: PXR homodimer (NR concentration 270 nM)
# Summary of the method: as §1
# [18] = tested on: RARa:RXR (NR concentration 270 nM, RXRa partner concentration 90 nM)
# Summary of the method: as §1
# [19] = tested on: RARa homodimer (NR concentration 270 nM)
# Summary of the method: as §1
# [20] = tested on: RARb:RXRa (NR concentration 270 nM, RXRa partner concentration 90 nM)
# Summary of the method: as §1
Sequence,PBM binding z-score [1],PBM binding z-score [2],PBM binding z-score [3],PBM binding z-score [4],PBM binding z-score [5],PBM binding z-score [6],PBM binding z-score [7],PBM binding z-score [8],PBM binding z-score [9],PBM binding z-score [10],PBM binding z-score [11],PBM binding z-score [12],PBM binding z-score [13],PBM binding z-score [14],PBM binding z-score [15],PBM binding z-score [16],PBM binding z-score [17],PBM binding z-score [18],PBM binding z-score [19],PBM binding z-score [20]
GCAGACAGGTGAAACGCAGTTAACTCAGGGTGGC,-0.413,-0.168,-0.315,-0.381,-1.38,0.714,0.486,-0.149,-0.977,-0.452,0.917,0.29,-1.71,-0.986,-0.869,-0.255,-0.841,0.164,-0.965,0.589
ATATGTAGGTTAGCTGGGGTCAGTCAGACTAGGC,2.47,4.36,0.893,3.37,0.881,4.38,5.08,4.38,1.86,3.72,6.39,6.31,2.61,1.83,1.96,5.06,1.14,3.81,0.813,2.88
GCTGCTAGGTCAAGTTGGTCAGCTAACGGGTACG,4.8,3.29,0.651,2.31,0.442,3.64,2.48,2.94,0.55,2.09,4.62,4.19,-0.715,-0.257,1.75,1.68,-0.361,2.19,0.462,4.38
CCTAGCAGGCCAGGGCCACTCAAGCATTTCGCTT,-0.787,-0.944,-0.625,-1.04,-1.61,-0.638,-0.367,-1.16,-1.24,-1.48,-0.0979,-0.384,-1.54,-0.795,-0.711,-1.11,-0.775,-0.903,-0.897,0.21
ACTAGCAGGCCAGGGGTCACTCAAGATTAGTCCG,4.12,3.93,0.488,4.47,0.258,5.04,6.84,6.37,4.58,6.76,0.771,3.24,0.053,0.0858,2.99,5.13,0.401,5.58,1.68,3.85
GCTATTAGTTAAAAGGGCAACCGAATGATTCTCG,0.183,0.439,0.409,0.624,-0.5,2.02,1.84,3.45,1.77,3.13,0.433,0.998,0.676,-0.168,1.15,0.537,0.39,0.874,1.2,1.97
TCTAGTTGGTCAAAGGTCCCACACTCGAAATGCG,1.07,1.18,0.135,1.26,0.288,3.33,6.7,7.21,6.42,7.55,2.94,3.27,0.799,1.15,1.16,0.98,-0.0577,1.49,1.06,1.67
AGAACGAGAGCAATGAGTTGATAGCACGGGTGGC,-0.715,-0.7,-0.726,-0.759,-0.725,-0.447,0.796,-0.0173,-0.196,0.0595,0.0253,-0.231,-0.979,-0.694,-1.02,-0.378,-0.202,-0.818,-0.732,-0.525
CGAACTAGGTCAAAACAGGACAGTGAAGGATGAT,3.26,3.07,0.154,1.86,0.313,4.54,6.73,5.86,3.32,5.36,7.83,8.1,3.19,2.56,2.39,2.05,-0.00978,2.02,0.444,3.33
ATCTCTAGGTAAAAGTTAAGTGAATCCCGAGGAT,0.172,0.0131,-0.136,-0.0735,0.69,1.58,3.42,4.91,2.79,4.71,2.03,2.31,1.28,1.28,0.613,-0.127,-0.352,-0.144,0.373,0.28
GCTTGTAGATCAAGGTTAAGAACGACTAAGCTAA,0.0945,0.622,-0.347,0.349,-0.704,1.59,1.12,2.18,0.429,1.44,1.08,1.15,0.637,-0.445,0.356,0.364,-0.0676,0.827,0.211,0.716
TCTAATTGGTCAAAGGTCACACACTCGAAATGCG,6.13,5.81,4.4,5.53,2.67,6.59,10.7,9.75,10.1,12,3.57,6.22,4.31,4.82,12.2,6.35,1.5,7.91,5.86,5.27
TCGAGTAGGTTAGCAATGGGGCATTCAGCTTTCT,-0.119,0.188,-0.715,0.235,-0.623,0.539,-0.248,0.643,1.08,1.09,2.43,1.46,-0.902,-1.37,-0.285,-0.264,-0.747,-0.123,-0.474,0.542
ACTTACGGGTCAACGAGGTGATAGCACGCGTATA,6.81,4.17,0.0422,3.7,0.296,5.53,5.36,5,2.26,4.11,3.7,4.4,2.02,1.22,2.44,3.94,0.307,5.09,1.19,4.04
